PERK inh: block of dimerizer-induced PERK translation repression, primary screen, PERK inhibitor project, CHO PERK-DD cells, SEAP luminescence, HTS; inhibition, % at 5.6 µM; 220,000 compounds, 0.17% hits; CHO PERK-DD fusion, SEAP luminescence translation reporter; AID 1416, 2008;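 active = inhibition above the mean inhibition of all tested compounds plus 3 SD, set separately per screening campaign, cut at about 2.9% in these data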;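 note: PERK kinase domain activated by AP20187 dimerizer at 100 nM; 0% = DMSO with dimerizer and 100% = rapamycin at 8.4 µM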
EP2 modulator: EP2 receptor modulators, cAMP readout, primary screen, cell-based, HTRF cAMP, PGE2 stimulation. induction, % at 25 µM. EP2-expressing cells, cAMP HTRF FRET, PGE2 co-stimulation. Prostaglandin E2 receptor EP2 subtype (Homo sapiens), P43116. 260,000 compounds, 0.83% hits;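 active = compounds whose cAMP rise, as percent of the full-agonist control response, exceeds 60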;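 note: rat C6 glioma line stably carrying human EP2 under a CMV promoter; the protocol text gives 20 µM as final concentration; 100% = response of wells given 1 µM PGE2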
Target sequence (P43116 whole entry, looked up): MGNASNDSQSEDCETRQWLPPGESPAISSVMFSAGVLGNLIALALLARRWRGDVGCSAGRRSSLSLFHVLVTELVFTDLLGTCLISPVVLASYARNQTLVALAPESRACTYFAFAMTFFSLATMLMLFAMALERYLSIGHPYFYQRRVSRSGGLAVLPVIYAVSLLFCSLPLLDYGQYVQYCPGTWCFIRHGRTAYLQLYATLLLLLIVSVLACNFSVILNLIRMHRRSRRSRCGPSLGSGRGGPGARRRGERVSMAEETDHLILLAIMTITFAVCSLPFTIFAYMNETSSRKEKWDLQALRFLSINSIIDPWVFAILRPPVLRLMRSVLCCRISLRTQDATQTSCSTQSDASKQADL
eIF4E-4G inh: eIF4E–eIF4G protein interaction inhibitors, primary screen, biochemical, uHTS, TR-FRET, eIF4GI fragment | 220,000 compounds, 0.37% hits | Eukaryotic translation initiation factor 4E (Mus musculus) + Eukaryotic translation … | inhibition, % at 21.7 µM | TR-FRET eIF4E-eIF4GI(517-606) binding, 2 h;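 active = inhibition above about 30%, limit read from the data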;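 note: 0% = full FRET control wells and 100% = background wells lacking eIF4GI fragment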
EP2 antag: human EP2 receptor antagonists, primary screen, TR-FRET cAMP, C6 glioma cells | Prostaglandin E2 receptor EP2 subtype (Homo sapiens), P43116 | C6 glioma cells expressing human EP2; cells stimulated with saturating PGE2 | inhibition, % at 25 µM | 260,000 compounds, 0.52% hits | AID 1422, 2008;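 active = percent inhibition above 40 after rounding to a whole number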;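 note: rat C6 glioma host cells with rolipram phosphodiesterase inhibitor present; the protocol text gives 20 µM as final concentration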
EP2 confirm: cAMP induction in EP2, EP4, beta2-AR and parental cells, confirmation, counter-screen for EP2 modulator project, cell-based, five parallel assays, C6 glioma, HEK293; shares compounds with EP2 modulator; cAMP HTRF induction; plus low (about EC15) PGE2 agonist; calls only at 20 µM (by protocol); 1,300 compounds, 47% hits;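 active = cAMP induction above 50% in the main assay while under 30% in all four parallel counter assays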;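 note: rat C6 glioma cells stably expressing human EP2 receptor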
An asterisk follows results filed as active; i = inactive; . = not tested or not shown; + = active, no number; ! = repeats disagree. Most compounds without a hit are left out; they make up all but 1.8% or so of the library.

SMILES	PERK inh	EP2 modulator	eIF4E-4G inh	EP2 antag	EP2 confirm
O=S(=O)(c1cccs1)N1CN(Cc2cccs2)c2nc3ccccc3nc21	0	65*	-10	13	i
CCCCOP(=O)(OCCCC)C(Nc1ccccc1)c1ccc2c(c1)OCO2 (centres undefined)	0	70*	1	6	i
CCNC(=O)Nc1c(C#N)c(C(C)(C)C)cn1C	.	-14	.	3	.
Cc1ccn2cc(C(=O)NC3CCCCC3)nc2c1	.	-14	.	8	.
C=CCNC(=S)NNc1nc(Nc2ccccc2)nc(N2CCCCC2)n1	0	74*	-1	11	i
OC[C@H]1O[C@@H](n2cnc3c(Nc4ccccc4)ncnc32)[C@H](O)[C@@H]1O	1	11	-2	15	.
Nc1c(C(=O)Nc2ccccc2F)sc2nc(Cc3ccccc3)cc(C(F)(F)F)c12	0	67*	-38	15	i
COc1ccc(C(=O)NC(=S)Nc2ccc(S(=O)(=O)Nc3cc(OC)ncn3)cc2)cc1	.	-87	.	25	.
CSc1nnc(-c2cc3c(s2)-c2ccccc2CC3)o1	-1	76*	-9	10	+
CN(Cc1c(C(=O)N2CCc3ccccc3C2)nc2ccc(Cl)cn12)C(C1CC1)C1CC1	0	76*	-2	18	i
CCCOc1ccc(/C=N/Nc2ccc(C(=O)O)cc2)c(OCCC)c1	0	88*	-2	15	+
OC1CCN(c2c3c(nc4cc(-c5ccc(F)cc5)nn24)CCC3)CC1	-1	-32	-3	22	.
CCOc1ccc(OCC)c(NC(=O)CN2CCN(c3ccc(C)cc3C)CC2)c1	0	79*	-3	.	+
CCCCSC1=N/C(=C/c2ccsc2)C(=O)N1c1ccccc1	0	47	-2	11	.
COc1ccc(NC(=O)c2sccc2-n2cccc2)cc1	0	15	3	0	.
CCOc1ccc(CC(=O)N2CCC[C@@H]2Cn2nc(-c3cccs3)ccc2=O)cc1	.	-41	.	7	.
COc1cccc2[nH]c3c(N4CCc5ccccc5C4)ncnc3c12	-2	-12	-7	11	.
COCc1cc(C)nc(SCC(=O)Nc2cccc(Cl)c2)c1C#N	.	-29	.	24	.
CC1CCN(CC(O)c2ccc3c(c2)CCCN3C(=O)C2CC2)CC1 (centres undefined)	.	-24	.	8	.
CN(C)c1ncc(CN2CCC3(CC2)NC(=O)c2ccccc2O3)cn1	.	-39	.	3	.
O=C(CSc1nc(-c2ccc(F)cc2)cc(C(F)(F)F)n1)NCCCN1CCOCC1	.	-16	.	27	.
CC(C)N(C(=O)CSc1nc2c(c(=O)n(C)c(=O)n2C)n1C)C(C)C	.	17	.	5	.
Cc1cc(C)c(S(=O)(=O)N(C2=NCCS2)S(=O)(=O)c2c(C)cc(C)cc2C)c(C)c1	1	71*	3	16	i
O=c1[nH]c2ccc(Cl)cc2c(-c2ccccc2)c1N1CCN(c2ccccn2)CC1	1	73*	1	7	i
C=CCCC1(C)C(=O)N(c2ccccc2)c2ccccc21 (centres undefined)	1	77*	21	5	+
SMILES	PERK inh	EP2 modulator	eIF4E-4G inh	EP2 antag	EP2 confirm
COc1ccc2c(c1)c(=O)c(Br)c(C)n2Cc1ccccc1	0	68*	5	-1	+
Cc1cccc(C)c1OC(=O)C(c1ccccc1)c1ccccc1	2	66*	-2	19	i
COc1ccc(C(C)=O)cc1COc1ncnc2ccccc12	-1	-19	-1	9	.
CCc1ccccc1NC(=S)N(Cc1ccco1)C(C)c1cccs1 (centres undefined)	0	60	2	4	i
O=C(CCNc1n[nH]c(=O)[nH]c1=O)NCc1ccco1	.	-17	.	11	.
COc1ccc(S(=O)(=O)N2CCC(C(=O)Nc3ccc(Cl)cc3)CC2)cc1OC	.	-57	.	10	.
CC(C)c1nc(Cl)c(C#N)c2c1CSC(C)(C)C2	0	73*	1	5	+
CCSc1cc(N2CCOCC2)nc(-c2ccccc2)n1	0	65*	15	4	+

Source: PubChem (several laboratories)
